# From paper PMC5540273 (PLoS ONE, 2017)
# Assays:
# Settings in all cases: concentration: 1 μM,replicates: in singlicate; n = 1
# PIP5K1A = system: PIP5K1A
# PIP5K1C = system: PIP5K1C
# PIP5K2B = system: PIP5K2B
# PIP5K2C = system: T1, PIP5K2C
# T1 construct: gene PIP4K2C
# PKAC-alpha = system: T2, PKAC-alpha
# T2 construct: gene PRKACA
# PKAC-beta = system: T3, PKAC-beta
# T3 construct: gene PRKACB
# PKMYT1 = system: PKMYT1
# PKN1 = system: PKN1
# PKN2 = system: PKN2
# PLK1 = system: PLK1
# PLK2 = system: PLK2
# PLK3 = system: PLK3
# PLK4 = system: PLK4
# PRKCD = system: PRKCD
# PRKCE = system: PRKCE
# PRKCH = system: PRKCH
# PRKCI = system: PRKCI
# PRKCQ = system: PRKCQ
# PRKD1 = system: PRKD1
# PRKD2 = system: PRKD2
# 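Note: KINOMEscan kinase panel screen.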
SMILES,%Inh (PIP5K1A) [%],%Inh (PIP5K1C) [%],%Inh (PIP5K2B) [%],%Inh (PIP5K2C) [%],%Inh (PKAC-alpha) [%],%Inh (PKAC-beta) [%],%Inh (PKMYT1) [%],%Inh (PKN1) [%],%Inh (PKN2) [%],%Inh (PLK1) [%],%Inh (PLK2) [%],%Inh (PLK3) [%],%Inh (PLK4) [%],%Inh (PRKCD) [%],%Inh (PRKCE) [%],%Inh (PRKCH) [%],%Inh (PRKCI) [%],%Inh (PRKCQ) [%],%Inh (PRKD1) [%],%Inh (PRKD2) [%]
O=C(Nc1ccccc1)c1cccc(Oc2ccc3nccn3n2)c1,0,23,15,14,5,0,0,26,29,36,5,0,0,0,13,0,5,24,33,0
Cc1ccc(Nc2ccnc(Nc3ccc4c(c3)CS(=O)(=O)C4)n2)cc1O.Cl [GW579362],29,39,80,90,7,0,0,11,0,0,0,4,99.7,0,19,0,32,46,29,55
O=C(NOCC1CC1)c1cc(Br)c(F)c(F)c1Nc1ccc(I)cc1Cl,4,43,4,36,9,0,0,9,0,0,0,4,0,0,6,0,0,13,0,11
Cc1ccn2nc(-c3ccc(F)cc3)c(-c3ccncc3)c2c1.Cl [GW457859],54,81,15,26,29,13,0,0,0,0,0,0,2,0,14,8,18,8,17,20
Cn1ccc2ncnc(Oc3ccc(NC(=O)Nc4ccnc(C(F)(F)F)c4)c(Cl)c3)c21,13,0,15,0,0,0,3,0,0,0,0,0,11,0,0,0,0,7,0,4
COc1cc(Nc2nccc(N3CCC(NC(=O)c4cccc(C#N)c4)C3)n2)cc(OC)c1OC (stereo not shown) [GSK1379751],0,47,0,94.5,0,0,0,0,0,0,0,0,36,0,7,0,0,0,0,0
O=C(Nc1n[nH]c2cc(-c3ccco3)ccc12)C1CC1 [SB-737447],45,12,27,0,0,0,0,0,12,0,6,8,20,4,0,8,29,5,0,0
Cl.c1ccc(Oc2ccc(Nc3ccnc4cc(-c5ccc(CN6CCNCC6)o5)ccc34)cc2)nc1 [GW567142],0,34,0,23,0,0,0,10,0,22,0,0,16,0,0,0,20,0,24,3
CS(=O)c1ccc(-c2coc3ccc(-c4n[nH]c(=O)o4)cc23)cc1 (stereo not shown),0,68,20,79,0,23,8,8,12,6,4,6,34,24,7,0,8,2,0,4
COc1cccc(C2=C(Nc3cccc(Cl)c3)C(=O)NC2=O)c1 [SB-341556],0,23,0,28,0,0,0,5,0,0,0,0,8,26,19,0,0,17,0,0
CCn1c(-c2nonc2N)nc2cncc(Br)c21 [SB-738004],54,53,28,38,11,0,6,0,4,18,8,14,76,21,92.8,58,36,6,0,11
COc1ccc(Nc2nccc(N3CCC(NC(=O)c4cccc(C#N)c4)C3)n2)cc1 (stereo not shown) [GSK1379730],4,35,0,23,12,9,0,37,0,0,0,0,0,8,0,36,54,0,0,0
Cn1ccc2ncnc(Oc3ccc(NC(=O)Nc4cc(C(C)(C)C)on4)c(Cl)c3)c21,14,0,38,0,0,0,0,0,0,0,4,7,19,21,0,0,6,27,0,7
C[C@@H]1CNc2c(sc3ccc4nc(-c5ccc(O)cc5)ccc4c23)C(=O)N1,3,18,78,13,4,5,2,0,16,0,6,15,90.1,43,46,35,5,59,70,34
N#Cc1cccc(C(=O)NC2CCN(c3ccnc(Nc4ccc(F)cc4)n3)C2)c1 (stereo not shown) [GSK1379708],0,37,0,21,9,0,0,14,0,0,0,0,0,0,0,0,23,0,0,0
CNC(=O)c1ccccc1Nc1nc(Nc2cccc(CS(C)(=O)=O)c2)ncc1C.O=CO [GSK1520489],55,52,84,79,11,28,84,56,2,97.9,68,17,100,13,77,0,17,42,0,6
COc1cccc(OC)c1C(=O)Nc1cccc(-c2nn3ccccc3c2-c2ccnc(Nc3cccc(F)c3)n2)c1 [GSK361065],0,0,0,0,23,0,5,0,13,0,10,0,16,26,14,11,21,17,17,1
CN1CCN(CCNc2nc3cc(Oc4ccc(NC(=O)Nc5cc(C(F)(F)F)ccc5F)cc4)ccc3[nH]2)CC1.Cl.Cl [GW768504],20,0,0,0,0,2,0,0,8,0,0,0,8,9,0,0,0,0,0,14
O=C(NCC1CC1)c1ccc(-c2cc(C(=O)NC3CC3)ccc2F)cc1 [GW810445],54,0,0,22,7,0,0,0,0,6,0,0,0,0,27,0,0,0,0,0
CN(c1ccc2c(c1)nc(NCc1ccc(F)cc1)n2C)c1ccnc(Nc2ccc(CS(C)(=O)=O)cc2)n1.Cl [GW813244],12,0,26,52,24,14,4,18,4,0,3,21,73,11,100,0,18,0,0,24
